Screening results deposited in PubChem by several laboratories.
EphB4 antag = EphB4-ephrin-B2 interaction antagonists, primary screen, biochemical, TNYL-RAW peptide probe, fluorescence polarization | Ephrin type-B receptor 4 (Homo sapiens), P54760 | EphB4 LBD / TNYL-RAW-Alexa532 peptide | inhibition, % at 7 µM | 97,000 tested, 0.15% active | AID 720, 2007;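 active = inhibition above the screen-wide mean inhibition plus 3 SD, cut at about 15% in these data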
PLK1 inh = human PLK1 kinase inhibitors, primary screen, biochemical, TR-FRET. recombinant PLK1 kinase, TR-FRET peptide phosphorylation. inhibition, % at 10 µM. 97,000 tested, 0.53% active. Serine/threonine-protein kinase PLK1 (Homo sapiens), P53350;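 active = inhibition of 50% or more in the single-concentration screen; inactive = inhibition below 50%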
Target sequence (P53350 whole entry, looked up): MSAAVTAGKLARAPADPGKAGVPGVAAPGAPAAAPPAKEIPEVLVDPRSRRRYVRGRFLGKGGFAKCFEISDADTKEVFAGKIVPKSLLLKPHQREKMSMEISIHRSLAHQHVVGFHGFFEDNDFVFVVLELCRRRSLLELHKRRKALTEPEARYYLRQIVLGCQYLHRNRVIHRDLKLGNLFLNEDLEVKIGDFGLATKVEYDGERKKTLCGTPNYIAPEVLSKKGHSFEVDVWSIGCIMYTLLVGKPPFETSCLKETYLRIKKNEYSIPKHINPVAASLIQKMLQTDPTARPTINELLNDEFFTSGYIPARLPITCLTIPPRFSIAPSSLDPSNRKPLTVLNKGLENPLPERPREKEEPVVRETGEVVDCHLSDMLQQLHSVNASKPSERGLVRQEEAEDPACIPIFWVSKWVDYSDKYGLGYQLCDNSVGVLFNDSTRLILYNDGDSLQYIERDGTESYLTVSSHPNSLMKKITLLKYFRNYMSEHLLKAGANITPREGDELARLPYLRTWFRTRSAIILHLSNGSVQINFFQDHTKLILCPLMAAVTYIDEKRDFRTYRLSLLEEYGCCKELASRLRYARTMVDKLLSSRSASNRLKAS
PLK1 PBD inh = Plk1 polo box domain binding inhibitors, primary screen, biochemical, fluorescence polarization; Plk1 PBD phosphopeptide binding; inhibition, %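 (tested at about 20 µM)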; 97,000 tested, 0.13% active; AID 693, 2007; in the data active = inhibition above about 34%, passing the limit was not always enough
FAK blocker = FAK kinase inhibitors, primary screen, biochemical; biochemical FAK kinase activity assay; Focal adhesion kinase 1 (Homo sapiens), Q05397; inhibition, %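 (tested at 7 µM)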; 97,000 tested, 0.84% active
Smad3 FoxH1 inh = Smad3/FoxH1 peptide binding inhibitors, primary screen, biochemical, TR-FRET. Mothers against decapentaplegic homolog 3 (Homo sapiens), P84022. TR-FRET Smad3/Dy647-FoxH1 peptide binding, europium anti-His. 88,000 tested, 0.29% active. inhibition, % at 25 µM. AID 630, 2007;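 active = compounds that reduce the energy-transfer binding signal between the protein and its labelled peptide by more than half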
FAK inh confirm = FAK kinase inhibitors, retest, confirmation, biochemical; shares compounds with FAK blocker; FAK kinase biochemical inhibition assay; inhibition, % at 7 µM; 750 tested, 28% active; AID 794, 2007
Of the large screens only hits and unclear results are named; the others gave an inactive call (follow-up assays come after a bar, where shown). In the library only some 1.5% were active in any assay of this set; here they are far more common. Rule as the data show it, unless noted: active = inhibition above about 19%; inactive = the rest.

O=C(Cc1cccs1)Nc1ccc(S(=O)(=O)N2CCCCC2)cc1	FAK blocker 23 | FAK inh confirm inactive
Cc1ccc(C(=O)NCC(=O)N2CCN(c3ncccn3)CC2)s1	none
COC(=O)C1=C(C)N(C2CCCCC2)C(=O)C1	none
CCOC(=O)C1CCN(C(=O)Nc2ccc3nc(-c4ccco4)c(-c4ccco4)nc3c2)CC1	FAK blocker 93 | FAK inh confirm inactive
CCc1c(C)nc(SCC(=O)c2cccs2)c(C#N)c1C	FAK blocker 30 | FAK inh confirm 26
CCN(c1ccccc1)S(=O)(=O)c1ccc(C(=O)Nc2nnc(COC)o2)cc1	none
Nc1ccc(-n2cnc3cc([N+](=O)[O-])ccc32)cc1	FAK blocker 26 (no result: Smad3 FoxH1 inh) | FAK inh confirm inactive
CCOc1ccc(-c2nnc3sc(COc4ccc(Cl)cc4)nn23)cc1	FAK blocker 21 | FAK inh confirm inactive
Clc1ccc2nc(CN3CCCc4ccccc43)cn2c1	none
Cc1ccccc1-c1ccc(Nc2ccc(N3CCOCC3)cc2)nn1	FAK blocker 31 | FAK inh confirm 33
CC(C)(C)C(=O)Nc1nc2c(s1)COc1ccccc1-2	FAK blocker 45 | FAK inh confirm 30
CN(C)c1cc2c(c(N(C)C)c1)C(=O)c1ccccc1C2=O	FAK blocker 49 (no result: Smad3 FoxH1 inh) | FAK inh confirm 24
Cc1nc2sc3c(c2c(=O)[nH]1)CCCC3	none (no result: EphB4 antag, PLK1 inh, PLK1 PBD inh, FAK blocker)
COc1nnc(-c2ccc(N3CCCCC3)c(NC(=O)C3CCCCC3)c2)c2ccccc12	none
COC(=O)C(C)N(C(=O)c1ccc(C(=O)c2ccccc2)cc1)c1c(C)cccc1C (centres undefined)	none
CC(C)OCCCn1c(=N)c(C(N)=S)cc2c(=O)n3ccccc3nc21	FAK blocker 32 | FAK inh confirm inactive
COc1ccc(C2C(C#N)=C(N)N(c3cccnc3)C3=C2C(=O)CCC3)cc1Cn1cc([N+](=O)[O-])cn1 (centres undefined)	none (no result: Smad3 FoxH1 inh)
CC(=O)O[C@H]1CC[C@@]2(C)C(=CC[C@@H]3[C@H]4CC[C@@H](c5cc(C(F)(F)F)n(C(C)=O)n5)[C@]4(C)CC[C@H]32)C1	none (no result: EphB4 antag, PLK1 inh, PLK1 PBD inh, FAK blocker)
CN(C)c1ccc(/C=N\NC(=O)c2csnn2)cc1	none (no result: Smad3 FoxH1 inh)
CCOC(=O)c1cc2sc(C)cc2n1CC(=O)N(CC)CC	FAK blocker 30 | FAK inh confirm inactive
Clc1ccc2[nH]c3c(c2c1)CCc1cn[nH]c1-3	FAK blocker 20 | FAK inh confirm inactive
CCCCn1c(SCC(=O)Nc2cc(C)on2)nnc1-c1ccco1	none
O=C(NCCO)c1ccc(Cl)c(Cl)c1	none (no result: EphB4 antag, PLK1 inh, PLK1 PBD inh, FAK blocker)
O=P(O)(O)c1ccccc1OCCCCCOc1ccccc1P(=O)(O)O	FAK blocker 88 | FAK inh confirm 66
CCOC(=O)C1=C(c2ccccc2)OC(N)=C(C#N)C1c1cccs1 (centres undefined)	FAK blocker 26 (no result: Smad3 FoxH1 inh) | FAK inh confirm 20
CCOc1ccc(-c2nnc3sc(COc4ccc(C)cc4)nn23)cc1	none
COC(=O)/C(=C/Nc1ccc(O)cc1)[N+](=O)[O-]	FAK blocker 38 | FAK inh confirm inactive
CCOc1cccc(CNc2ccc(O)cc2)c1OCc1ccc(Cl)cc1Cl	FAK blocker 29 (no result: Smad3 FoxH1 inh) | FAK inh confirm inactive
CC1CCCN(Cc2c(O)ccc3c(=O)c(-c4nc5ccccc5s4)c(N)oc23)C1 (centres undefined)	FAK blocker 34 (no result: Smad3 FoxH1 inh) | FAK inh confirm inactive
CCN(CC)CC(=O)n1c2c(c3ccccc31)CCCC2	none (no result: EphB4 antag, PLK1 inh, PLK1 PBD inh, FAK blocker)
CN1CCN(S(=O)(=O)c2ccc(NC(=O)Cc3cccs3)cc2)CC1	none
CCCCn1ccc(O)c(Cc2ccc(F)cc2)c1=O	none (no result: Smad3 FoxH1 inh)
Cc1ccc(-n2nnnc2SCC(=O)N2CCN(C(=O)c3ccco3)CC2)c(C)c1	none
O=C1NC(=S)N/C1=C\c1cccc([N+](=O)[O-])c1	none
O=C1NC(=O)[C@@H]2C3c4ccccc4C=CN3[C@H](C(=O)c3cccs3)[C@H]12 (some centres undefined)	FAK blocker 20 | FAK inh confirm inactive
CCOC(=O)CSC1=C(C#N)C(c2ccccc2OCC)C(C(=O)OCC)C(=O)N1 (centres undefined)	none
CCOCCOC(=O)C1=C(C)NC2=C(C(=O)CC(c3cccs3)C2)C1c1ccsc1 (centres undefined)	FAK blocker 22 | FAK inh confirm 21
c1csc(Cc2nn3c(-c4n[nH]c5c4CCC5)nnc3s2)c1	FAK blocker 28 | FAK inh confirm inactive
CCOc1ccc2nc(NC3=NC(c4ccc(OC)cc4)CC(=O)N3)nc(C)c2c1 (centres undefined)	FAK blocker 36 (no result: Smad3 FoxH1 inh) | FAK inh confirm 25
O=c1c(O)c(-c2ccc3c(c2)OCO3)oc2ccccc12	FAK blocker 20 (no result: Smad3 FoxH1 inh) | FAK inh confirm inactive
COc1cccc(-c2cn3nc4c(nc3n2)CCCC4)c1	FAK blocker 27 | FAK inh confirm inactive
CCCn1c(=O)c(C(=O)Nc2cnccn2)c(O)c2ccccc21	none (no result: EphB4 antag, PLK1 inh, PLK1 PBD inh, FAK blocker)
COC(=O)c1cn(NC(=O)C2CCC(C(C)(C)C)CC2)c(=O)c2ccccc12 (centres undefined)	none (no result: Smad3 FoxH1 inh)
O=C(Nc1ccc2c(c1)oc1ccccc12)c1ccc2c(c1)OCO2	none
Cc1cc2nnc(SC3CCCCN(C(=O)c4ccc(F)cc4)C3=O)n2c2ccccc12 (centres undefined)	none
COc1cc(S(=O)(=O)NCC2CCCO2)c(OC)cc1Cl (centres undefined)	none
O=S1(=O)N=C(Nc2ccc(N3CCOCC3)cc2)c2ccccc21	none
